Bioassay records as filed in PubChem BioAssay.
HepG2 tox: qHTS for Inhibitors of TGF-b: Cytotox Counterscreen; HepG2 CAGA-GFP viability, ATP luminescence, 18 h; Potency, µM (doses to about 46.1 µM), for inactives: top-dose activity change, negative = cytotoxicity, usual class: cytotoxic; hit rate 0.76% among 410,000; note: potency is the fitted concentration of half-maximal effect
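HepG2 CAGA-GFP cells (1000/well, DMEM with 1% FBS) received compound, then TGF-beta at 500 pg/mL final, and were incubated 18 hours at 37 degrees C. Viability was read by CellTiter-Glo luminescence. Media-only wells were set as complete cell-killing and DMSO as no toxicity.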
IL1B secr inh: qHTS for Inhibitors of Inflammasome Signaling: IL-1-beta AlphaLISA Primary Screen; THP-1 LPS/ATP IL-1B secretion, AlphaLISA, 16 h; stronger effect = lower value; activity change, % at 57.5 µM; hit rate 4.7% among 360,000; AID 743279, 2014; in the data active = activity change below about -50%; inconclusive = mostly about -30% to -49%; note: % is set by controls: 0 for no effect and ±100 for the full control effect
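THP-1 cells pretreated 1 hr with compounds (up to 57.5 uM final), then stimulated with LPS (250 ng/mL final) plus ATP (1.25 mM final); secreted IL-1B measured by AlphaLISA after 16 hr, decreased signal indicating inhibition.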
TDP1 cell CPT: qHTS for Inhibitors of human tyrosyl-DNA phosphodiesterase 1 (TDP1): qHTS in cells in presence of CPT. hit rate 12% among 420,000. Potency, µM (highest dose often 46.2 µM), for inactives: at the top dose activity change, negative = growth inhibition, actives largely listed as inhibitors. chicken DT40 Tdp1-/-;hTDP1 cells + 20 nM CPT, ATP luminescence, 48 h; note: potency is the fitted concentration of half-maximal effect; % is set by controls: 0 for no effect and ±100 for the full control effect; nearly all actives have a fitted effect of over 55% in size
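Chicken DT40 Tdp1-/- cells stably complemented with human TDP1 were seeded at 400 cells/well in medium containing 20 nM camptothecin, exposed to pin-transferred compounds, and grown at 37 °C for at least 48 hr. Viability was read as ATP luminescence.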
TGFb SMAD3 inh: qHTS for Inhibitors of TGF-b. HepG2 CAGA-GFP TGF-b/SMAD3 reporter, GFP fluorescence, 18 h; TGF-beta stimulated, 500 pg/mL final. Potency, µM (highest dose often 46.1 µM), without a hit: at the top dose activity, negative = inhibition, usual class: inhibitors. hit rate 1.2% among 410,000; note: potency is the fitted concentration of half-maximal effect; % is set by controls: 0 for no effect and ±100 for the full control effect; nearly all actives have a fitted effect of over 65% in size
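Smad-responsive CAGA-GFP expression was quantified in HEPG2 cells exposed to compounds and 500 pg/mL final TGF-beta for 18 h at 37 degrees C; unstimulated wells defined full inhibition.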
TDP1 block: qHTS Assay for Inhibitors of Tyrosyl-DNA Phosphodiesterase (TDP1); hit rate 0.28% among 350,000; Tyrosyl-DNA phosphodiesterase 1 (Homo sapiens), Q9NUW8; Potency, µM (highest dose often 130 µM), for inactives: at the highest dose activity change, negative = inhibition, most hits filed as inhibitors; recombinant TDP1, AlphaScreen DNA substrate cleavage; AID 485290, 2010; note: potency is the fitted concentration of half-maximal effect; % is set by controls: 0 for no effect and ±100 for the full control effect; nearly all actives have a fitted effect of over 40% in size
Target sequence (Q9NUW8 whole entry, looked up): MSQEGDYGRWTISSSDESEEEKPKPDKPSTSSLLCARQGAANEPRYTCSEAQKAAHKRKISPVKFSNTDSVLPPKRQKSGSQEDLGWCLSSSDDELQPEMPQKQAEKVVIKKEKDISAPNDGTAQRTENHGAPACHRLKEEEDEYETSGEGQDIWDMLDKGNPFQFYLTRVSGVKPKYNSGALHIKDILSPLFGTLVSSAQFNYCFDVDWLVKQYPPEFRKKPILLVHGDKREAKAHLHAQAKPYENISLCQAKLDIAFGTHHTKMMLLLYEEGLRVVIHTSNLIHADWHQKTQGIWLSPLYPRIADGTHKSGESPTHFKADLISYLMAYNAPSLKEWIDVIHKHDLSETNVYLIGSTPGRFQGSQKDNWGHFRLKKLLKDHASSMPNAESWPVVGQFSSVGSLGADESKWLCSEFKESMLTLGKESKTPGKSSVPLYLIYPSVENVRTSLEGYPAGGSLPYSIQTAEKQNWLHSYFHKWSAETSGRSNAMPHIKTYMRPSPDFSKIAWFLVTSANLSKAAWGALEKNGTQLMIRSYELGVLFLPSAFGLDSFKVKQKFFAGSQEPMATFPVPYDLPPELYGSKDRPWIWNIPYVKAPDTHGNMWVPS
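Enzyme-compound mixtures sat 15 min at room temperature, followed by a 5 min reaction with 15 nM final substrate and 10 min with AlphaScreen beads. Recombinant human Tdp1 was used at 1 nM final.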
TDP1 cell noCPT: qHTS for Inhibitors of human tyrosyl-DNA phosphodiesterase 1 (TDP1): qHTS in cells in absence of CPT. DT40 Tdp1-/- hTDP1 cells, no CPT, ATP luminescence, 48 h. Potency, µM (titrated, usually from 46.2 µM), inactives show at the highest dose activity change, negative = growth inhibition, usual class: inhibitors. hit rate 15% among 420,000. AID 686978, 2013; note: potency is the fitted concentration of half-maximal effect; % is set by controls: 0 for no effect and ±100 for the full control effect; nearly all actives have a fitted effect of over 55% in size
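Readout: luminescence from CellTiter-Glo after 30 min in the dark at RT. Cells: DT40 Tdp1-/- with stable hTDP1, 400/well. Exposure: compounds alone, ≥48 hr, 37 °C.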
An asterisk follows results filed as active; ? = inconclusive; / = no result given; ! = a repeat was not active; [ ] = dose if it differs, or a comment. Most compounds without a hit are left out; they make up all but 18% or so of the library. Unless noted, calls come from the whole dose curve; as a rule, active = well fitted curve in the direction sought with a large enough effect; inconclusive = small, poorly fitted or top-dose-only effect, or another doubt; inactive = no such curve, though single readings can be large; an effect the other way counts as inactive or inconclusive.

SMILES | HepG2 tox | IL1B secr inh | TDP1 cell CPT | TGFb SMAD3 inh | TDP1 block | TDP1 cell noCPT
O=c1cc(-c2ccc(O)c(O)c2)oc2ccccc12 | / | / | ? | / | 8% | ?
COC(=O)CSc1nnc(CNC(=O)c2ccccc2F)n1-c1ccc(F)cc1 | -20% | -56* | 3% | -12% | 7% | ?
COc1ccc(C(=O)N2CCC(C)(C(=O)O)C2)c(OC)c1 (stereo not given) | 0% | 10 | -3% | -1% | / | 1%
O=C(CSc1cccc[n+]1[O-])CSc1cccc[n+]1[O-] | -45% | -20 | 1µM* | ? | / | 9.2µM*
Cc1ccc(-n2ncc(C(=O)NCCN3CCc4ccccc4C3)c2C2CCN(C(=O)OC(C)(C)C)CC2)c(C)c1 | -45% | / | ? | 16µM* | 6% | ?
COc1ccc(NS(=O)(=O)c2cccc(C(=O)N/N=C/c3cn(-c4ccccc4)nc3-c3ccccc3)c2)cc1 | 0% | ? | 16µM* | 4% | 5% | ?
Fc1ccccc1CSc1ncnc2c1ncn2C1CCCCO1 (stereo not given) | -8% | -8 | -16% | -2% | / | ?
CCN(c1ccc(OC)cc1)S(=O)(=O)c1nnc(NC(=O)c2ccccc2Cl)s1 | -9% | -17 | ? | -18% | 6% | 16µM*!
Cc1c(C(=O)OCC2CCCCC2)[nH]c2c1C(=O)CC(c1ccc(F)cc1)C2 (stereo not given) | 0% | / | ? | -3% | -1% | ?
CN(C)c1ccc(N=Nc2ccccc2C(=O)O)cc1 | 3% | / | ? | -7% | / | -25%
Cc1cc(C(=O)CN2C(=O)c3ccccc3S2(=O)=O)c(C)n1-c1ccccc1 | -4% | -28 | 21µM* | -6% | 6% | 23µM*
O=C(COc1coc(CN2CCN(c3ccc(F)cc3)CC2)cc1=O)NC1CCCC1 | 2% | 1 | ? | -5% | 1% | ?
CCOc1ccc(CCNC(=O)c2cc3n(n2)CCCN(Cc2ccc(C)cc2)C3=O)cc1OCC | -7% | / | 9.2µM* | -25% | 9% | 15µM*
CCc1ccccc1S(=O)(=O)c1c(C)cc(C)nc1Cl | -42% | 2 | -28% | -4% | / | -29%
O=C(Cc1cccs1)N(Cc1cccs1)C1(C(=O)NC2CCCCC2)CCCCC1 | -23% | -52* | 26µM* | 6% | -5% | 16µM*
COC(=O)c1ccccc1NC(=O)CN1CCC(NC(=O)c2ccc(C)cc2)CC1 | -3% | 16 | ? | -23% | 7% | 26µM*
COc1ccccc1CCNC(=O)Cc1ccc(NC(=O)N2CCSc3ncccc32)cc1 | -21% | / | ? | 0% | 0% | ?
O=C(CN1C(=O)c2ccccc2C1=O)Nc1ccccc1C(=O)NC1CCCCC1 | 1% | 16 | -8% | 7% | 4% | 0%
O=C1COc2ccc(-c3cc(-c4ccccc4)c4c(n3)-c3cc(Cl)ccc3OC4)cc2N1 | 1% | / | 3.3µM* | -2% | 6% | 1.2µM*
CC1=NN(C(=O)Cc2ccccc2)C(O)(c2cccnc2)C1 (stereo not given) | -1% | 22 | 4.6µM* | 6% | 8% | 5.2µM*
CCCOc1ccc(-c2nnn(CC(=O)c3c[nH]c4ccccc34)n2)cc1 | -2% | 20 | -14% | -3% | 2% | -10%
COc1ccc(-c2ccc(NS(=O)(=O)c3cccc([N+](=O)[O-])c3)cc2)nn1 | -10% | -4 | ? | -16% | 4% | ?
COc1ccc(N2CCN(C(CNS(=O)(=O)c3ccc(OC)c(C)c3)c3ccco3)CC2)cc1 (stereo not given) | 0% | / | ? | -28% | 10% | 23µM*
CCCC(C(=O)NC1CCCC1)N(C(=O)c1snc(C(N)=O)c1N)c1ccc(OCC)cc1 (stereo not given) | 34% | -59* | -20% | 0% | -2% | 21µM*
Cc1ccc2oc(=O)n(CC(=O)OCCC(C)C)c2c1 | 10% | 9 | 7% | -3% | / | 23%
SMILES | HepG2 tox | IL1B secr inh | TDP1 cell CPT | TGFb SMAD3 inh | TDP1 block | TDP1 cell noCPT
CCCn1c(N)c(N(CCOC)C(=O)c2ccc([N+](=O)[O-])cc2Cl)c(=O)[nH]c1=O | 0% | 10 | 7% | 11% | -6% | -2%
CS(=O)(=O)N(Cc1ccccc1)c1ccccc1C(=O)N1CCN(c2ccccc2)CC1 | -16% | 0 | 21µM* | 0% | 2% | 16µM*
COc1ccc(CNC(=O)Cn2cnc3c(SC)nc(N)nc32)cc1 | 7% | 39 | ? | -14% | 0% | -29%
N/C(=N\O)c1ccc(N2CCN(c3ncccc3C(F)(F)F)CC2)nc1 | 0% | 22 | ? | 12% | -1% | 18µM*
COc1ccc(NC2CCCN(Cc3cccc4cnccc34)C2)cc1OC (stereo not given) | -25% | 13 | ? | ? | / | 21µM*
CC1(C)CCC(c2ccc(Cl)cc2)=C(CN2CCN(c3ccc(C(=O)NS(=O)(=O)c4ccc(N[C@H](CCN5CCOCC5)CSc5ccccc5)c(S(=O)(=O)C(F)(F)F)c4)cc3)CC2)C1 | 5.6µM* | / | 0.45µM* | ? | / | 0.32µM*
CC[C@@H](C)[C@H](NS(=O)(=O)c1cccc2ccccc12)C(=O)N[C@H](C=O)Cc1c[nH]c2ccccc12 | / | / | 5.9µM* | / | 17% | 5.3µM*
CC(C)(C)n1nnnc1C(c1cccs1)N(Cc1ccccc1)Cc1cccnc1 (stereo not given) | -7% | -4 | 21µM* | 12% | 2% | 26µM*
Cc1cccc(NC(=O)CSc2ccc(-c3ccccn3)nn2)c1 | -9% | / | ? | ? | 5% | ?
CCc1ccccc1NC(=O)CSc1nc(-c2ccccc2OC)nc2c1Cc1c(CO)cnc(C)c1O2 | -15% | / | ? | -5% | 0% | ?
COc1ccc2[nH]c(=O)c(CN(CC3CCCO3)S(=O)(=O)c3ccccc3F)cc2c1 (stereo not given) | -12% | 13 | ? | 0% | / | ?
Cc1ccc(NC(=O)C2CCN(S(=O)(=O)c3ccc(N4CCCC4=O)cc3)CC2)cc1Cl | -17% | -5 | 5.8µM* | ? | 2% | 4.1µM*
COc1ccc(-c2nc3c4ccccc4ccn3c2Cc2cccc(Cl)c2)cc1OC | -20% | -10 | ? | -29% | / | ?
